Assay outcomes as filed in PubChem.
sEH activator: increases human soluble epoxide hydrolase activity. AID 717. activation, % at 2 µM. P34913. purified human sEH enzymatic activity, activator screen. 91,000 tested, 0.04% active; in the data active = activation above about 37%
Target sequence (P34913 whole entry, looked up): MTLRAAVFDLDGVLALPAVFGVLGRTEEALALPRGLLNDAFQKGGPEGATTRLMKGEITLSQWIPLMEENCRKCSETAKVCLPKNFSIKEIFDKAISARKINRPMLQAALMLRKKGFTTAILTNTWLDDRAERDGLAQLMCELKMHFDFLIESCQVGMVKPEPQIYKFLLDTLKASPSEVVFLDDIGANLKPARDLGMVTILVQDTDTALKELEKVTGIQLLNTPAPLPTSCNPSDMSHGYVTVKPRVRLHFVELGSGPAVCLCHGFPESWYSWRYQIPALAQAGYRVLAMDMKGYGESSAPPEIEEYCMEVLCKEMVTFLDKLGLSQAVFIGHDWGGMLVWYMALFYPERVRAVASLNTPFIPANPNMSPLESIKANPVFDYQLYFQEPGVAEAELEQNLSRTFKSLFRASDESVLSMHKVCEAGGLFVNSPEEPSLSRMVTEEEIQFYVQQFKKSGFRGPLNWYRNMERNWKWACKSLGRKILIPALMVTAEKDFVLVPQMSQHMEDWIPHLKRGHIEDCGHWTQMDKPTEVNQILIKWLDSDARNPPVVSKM
PTK2B oligo ant: Pyk2 (human) oligomerization antagonism; Q14289; Q293 cells, Pyk2 FERM NanoBiT luminescence; hits give low values; z-score (the deposit names both 25 µM and 10 µM); 99,000 tested, 0.83% active;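 active = Z-score of -3 or lower, scaled per plate to the spread of control and sample wells; inactive = z-score above -3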;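 also: negative z-score means lost luminescence so less FERM oligomerization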
Plk1 PBD FP: inhibitors of human Plk1 polo box domain binding; P53350; Plk1 PBD phosphopeptide binding, fluorescence polarization; inhibition, %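 (tested at about 20 µM)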; 97,000 tested, 0.13% active; AID 693; in the data active = inhibition above about 34%, passing the limit was not always enough
PLK1 inh: PLK1 (human) kinase inhibition. recombinant PLK1 kinase, TR-FRET peptide phosphorylation. 97,000 tested, 0.53% active. inhibition, % at 10 µM. P53350;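 active = inhibition of 50% or more in the single-concentration screen; inactive = inhibition below 50%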;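 also: 0% = DMSO max control and 100% = H-89 dihydrochloride min control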
sEH inh: blocks human soluble epoxide hydrolase activity. 91,000 tested, 0.34% active. recombinant human sEH enzymatic activity assay. inhibition, % at 2 µM. AID 707. P34913; in the data active = inhibition above about 80%
* hit, by the source's call; · = no result shown. An excerpt weighted towards active compounds, which were near 1.6% of everything screened.

SMILES | sEH activator | PTK2B oligo ant | Plk1 PBD FP | PLK1 inh | sEH inh
Cc1c(NC(=O)Cn2nc(C(=O)O)c3ccccc3c2=O)c(=O)n(-c2ccccc2)n1C | 1 | -4* | 14 | -4 | -3
Cc1ccc(NC(=O)CCSc2ccccn2)cc1 | · | 0.06 | · | · | ·
COC(=O)C1=C(C(=O)OC)C2(OC1c1ccccc1C)C(=O)c1ccccc1C2=O (stereo unspecified) | 2 | 1.2 | -19 | -14 | 4
O=C(Nc1cccc(F)c1)NC1CC2CCCC(C1)N2C1CC1 (stereo unspecified) | -84 | 0.08 | 12 | -15 | 84*
COc1ccc(Nc2ncc(C(=O)N3CCN(Cc4ccccc4)CC3)c3ccccc23)cc1 | -1 | -3.5* | 8 | -10 | 4
Cc1ccc2nc(SCC(=O)Nc3cc(C(F)(F)F)ccc3N3CCOCC3)[nH]c2c1 | -4 | -3.5* | -1 | -5 | 5
Cc1sc2nc(NCCO)[nH]c(=O)c2c1C | · | · | -13 | 64* | ·
CCN(CC)CCNC(=O)c1cn(C)c2ccc(S(=O)(=O)N(C)C3CCCCC3)cc2c1=O | · | · | -17 | 55* | ·
Cn1c(=O)c2c(nc(CN3CCc4ccccc4C3)n2CC(=O)c2ccccc2)n(C)c1=O | -5 | 0.02 | -17 | -24 | 8
CCOc1cc(/C=C2\SC(=S)N(Nc3ccccc3)C2=O)ccc1O | -1 | -3.6* | -90 | 10 | 3
Clc1ccc2[nH]cc(-c3nnnn3-c3ccc4ccccc4c3)c2c1 | 7 | -3.2* | -12 | -9 | -10
N#CC1=C(SCC(=O)NC23CC4CC(CC(C4)C2)C3)NC(=O)C(C#N)C12CCCCC2 (stereo unspecified) | -20 | -3.3* | -22 | -4 | 23
O=C(NCc1ccccc1)/C(NC(=O)c1ccccc1)=C(/Sc1ccccn1)c1ccccc1 | 0 | -4.1* | -7 | -10 | 4
C/C(=N\O)c1ccccc1C(=O)O | -6 | -3.3* | -7 | 4 | 6
CCOC(=O)COc1c(OC)cc(Cl)cc1C1NC(=O)NC(C)=C1C(C)=O (stereo unspecified) | 1 | -0.71 | -20 | -8 | -3
CCCNC(=O)COC(=O)c1ccc(OCC(=O)Nc2ccccc2OC)c(OC)c1 | -32 | 1.1 | -33 | -7 | 32
CC(C)(C)c1ccc(C(=O)OCCNC(=O)c2c(Cl)nc3ccccn23)cc1 | -9 | -3.2* | -19 | -4 | 9
O=C(N/N=C(\c1ccccc1)c1cccnc1)C(O)(c1ccccc1)c1ccccc1 | 5 | -3.9* | -8 | -4 | -6
CC1Cc2cc(-c3csc(NC(=O)Cc4cccs4)n3)ccc2N1S(C)(=O)=O (stereo unspecified) | -7 | -3.1* | -4 | -18 | 8
Cn1ncc(N)c1C(=O)Nc1cccc(C(F)(F)F)c1 | · | 0.44 | · | · | ·
CC(C)(C)n1nnnc1C(c1cccs1)N(Cc1ccccc1)Cc1cccnc1 (stereo unspecified) | -12 | -4.2* | -17 | -6 | 11
O=C(CSc1nnnn1-c1cccc2ccccc12)Nc1ccc(N2CCOCC2)c(Cl)c1 | -72 | -3.3* | 13 | -4 | 73
Cc1sc2c(c1C)c(=O)nc1scc(C)n12 | 12 | · | -4 | -18 | -12
Cc1c(C(=O)N2CCOCC2)sc2nc(-c3ccccc3)cn12 | 8 | 1.1 | -3 | -9 | -8
Cc1ccccc1NC(=O)CSc1nc(N)c(C#N)cc1C#N | 0 | -0.28 | -6 | 30 | 0
SMILES | sEH activator | PTK2B oligo ant | Plk1 PBD FP | PLK1 inh | sEH inh
Cc1c(NC(=O)C(Sc2ccccc2)c2ccccc2)cccc1[N+](=O)[O-] (stereo unspecified) | 6 | -1.6 | -22 | -9 | -5
CCOc1cc(/C=C2\CCC/C(=C\c3cc(Cl)c(O)c(OCC)c3)C2=O)cc(Cl)c1O | 13 | -3.6* | -45 | -9 | -13
Cc1ccc(N2C(=O)C(Cl)=C(NCc3ccccc3)C2=O)c(C)c1 | -9 | -0.88 | -21 | -1 | 8
CCCCCCSC1=C(C#N)C(c2ccc(O)cc2)CC(=O)N1 (stereo unspecified) | 11 | -3.3* | 4 | -18 | -13
CC1CC(C)CN(CC(C)(C)NS(=O)(=O)c2ccc(Cl)cc2)C1 (stereo unspecified) | -7 | -0.17 | 6 | -15 | 9
CCN(CC)CCNC(=O)c1cn(CC)c2ccc(S(=O)(=O)N(C)C)cc2c1=O | 25 | · | -19 | -5 | -22
CCOC(=O)c1cc2sccc2n1CC(=O)N1CCc2ccccc21 | -7 | -3.5* | -5 | -3 | 8
Cc1ccc(C)n1-c1ccc(N2CCOCC2)c(Br)c1 | 3 | -0.52 | 8 | -7 | -6
CCC(=O)NC(c1ccc([N+](=O)[O-])cc1)c1c(O)ccc2ccccc12 (stereo unspecified) | 1 | -3.1* | 20 | -11 | -2
CCc1nnc(NC(=O)CSc2nnc(-c3c[nH]c4ccccc34)n2CC)s1 | 5 | -1 | 15 | -8 | -8
CS(=O)(=O)N1CCc2cc(-c3csc(NC(=O)Cc4ccccc4)n3)ccc21 | -5 | -1.8 | -20 | -6 | 10
CC(=O)Oc1ccc2ccccc2c1C(NC(=O)C(C)C)c1cccc([N+](=O)[O-])c1 (stereo unspecified) | -4 | -2.9 | -9 | -7 | 2
O=C(c1ccc(N2C(=O)CCC2=O)cc1)N1CCN(c2ccccc2)CC1 | · | 0.7 | 28 | -12 | ·
COc1ccccc1-n1cnc2cc(NS(=O)(=O)c3ccc(Br)cc3)ccc21 | 9 | -3.3* | 4 | -5 | -10
Cc1cc(C)nc(NN2C(=O)/C(=C/c3ccccc3)SC2=S)n1 | -4 | -1.8 | -23 | -12 | 5
CCOc1cccc2cc(C(=O)N3CCc4ccccc43)c(=O)oc12 | 5 | 0.11 | -19 | -4 | -5
Cc1cc(NS(=O)(=O)Cc2ccccc2)no1 | -3 | 0.12 | 10 | -10 | 6
COc1cc(CNC2CCCC2)cc(Cl)c1OCc1ccccc1F | 2 | 0.8 | -9 | -2 | -3
CCCSc1nnc(-c2c[nH]c3ccccc23)n1CC | · | · | 1 | 60* | ·
COc1ccc(C2C(C(C)=O)=C(C)N=c3s/c(=C/c4ccc5c(c4)OCO5)c(=O)n32)cc1 (stereo unspecified) | 5 | · | 28 | -8 | -4
Cc1ccc(C)c(N2CCN(S(=O)(=O)c3c(C)noc3/C=C/N(C)C)CC2)c1 | · | -1.4 | -7 | -5 | ·
COc1ccc(NS(=O)(=O)c2cc([N+](=O)[O-])ccc2N/N=C\c2c(C)[nH]c3ccccc23)cc1 | 4 | -2.8 | -1 | -16 | -3
O=C(CSc1ncn[nH]1)Nc1nnc(-c2ccccc2)s1 | · | · | 9 | 63* | ·
CCOC(=O)c1cc2sccc2n1CC(=O)OC(C)C | 4 | -0.82 | -13 | -5 | -6
O=C(Nc1ccc2c(c1)OCO2)c1cnn2cccnc12 | 1 | 0.44 | 14 | 40 | 1
O=C(c1ccc(CS(=O)(=O)c2ccc(Br)cc2)o1)N1CCCC1 | · | · | -2 | 69* | ·
O=C1C(Nc2ccccc2)=C/C(=N/S(=O)(=O)c2cccs2)c2ccccc21 | · | -3.8* | · | · | ·
